Among the data in PubChem BioAssay AID501 (PCMD, 2006) are inhibition values, retold here.

The term inhibition denotes the drop in the measured response relative to a control, in per cent.

Hit rate of the full screen: of about 62,000 compounds, about 35 (0.06%) were called active. The entries come from a sample that favours actives as a whole. A number with no mark means an inactive call. No stated cut-off is given here; in the data, active means inhibition above about 32% (passing the limit was not always enough); inconclusive means no clear call, values can overlap the other calls.

The target in this test is Cathepsin S (Homo sapiens) (UniProt P25774). As to the kind of experiment: blockers of CTSS protease activity – biochemical, compound mixtures (AID 501).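 Further: 0% = enzyme without compound and 100% = blank without enzyme.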 As to conditions: recombinant cathepsin S, AMC dipeptide fluorescence, pooled mixtures; active compounds read high;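 tested at 5 µM per compound within 10-compound mixtures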.
Chain of Cathepsin S (Homo sapiens) (P25774 115-331 limits assumed): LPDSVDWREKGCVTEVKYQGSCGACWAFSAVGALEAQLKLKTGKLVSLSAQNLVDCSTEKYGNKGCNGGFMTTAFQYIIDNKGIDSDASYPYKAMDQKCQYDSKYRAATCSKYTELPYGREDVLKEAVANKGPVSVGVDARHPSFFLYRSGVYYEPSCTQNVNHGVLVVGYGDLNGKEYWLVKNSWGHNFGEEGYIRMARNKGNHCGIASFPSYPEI
Take `CCN(CC)P(=O)(/C(Cl)=C\Nc1c(C)n(C)n(-c2ccccc2)c1=O)N(CC)CC`: the inhibition was 0.845%.
Consider `C=C(C)Cn1c(N2CCCC2)nc2c1c(=O)[nH]c(=O)n2C`, for which the inhibition was -0.005%.
`COCCn1c(=O)[nH]c2cc(C(=O)NCc3cccnc3)ccc2c1=O`: the inhibition was 4.14%.
`Cc1nnc(N(Cc2ccco2)C(=O)c2ccno2)s1`: the inhibition was -4.35%.
As for `COc1cc2ccccc2cc1C(=O)Nc1ccc(S(=O)(=O)Nc2cc(C)on2)cc1`, the inhibition was -7.28%.
Then `CC(CNC(=O)c1ccc(Br)o1)NC(=O)c1ccc(Br)o1` (stereo not drawn), with 6.17%.
For the compound `Cn1c(=O)cc(SCC(=O)N2CCCC2)c2cc(Cl)ccc21`, the inhibition was 1.36%.
Next, `FC(F)Oc1ccccc1C1CC(c2ccc(Br)s2)Nc2ncnn21` (stereo not drawn): 1.68%; `C=CCn1c(SCc2cc(C(=O)OC)c(C)o2)nnc1-c1ccncc1`: -3.76%.
As for `CC1CC(c2ccccc2)n2nc(NC(=O)c3cccs3)nc2N1` (stereo not drawn), the inhibition was 7.8%.
Next, `O=C(C1CCN(c2nnc(-n3cccc3)s2)CC1)N1CCc2ccccc2C1`: 4.27%; `O=C(NCCCN1CCOCC1)c1cc(-c2ccc(Cl)cc2)on1`: -0.13%; `CCOc1ccc2[nH]c(=O)c(CN(Cc3nnnn3Cc3ccccc3)CC3CCCO3)cc2c1` (stereo not drawn): 6.16%.
As to `CC(C)c1ccc(NS(=O)(=O)c2cn(C)c(=O)n(C)c2=O)cc1`, the inhibition is -0.575%.
Then `CSCC[C@H](NC(=O)NCCc1ccc(F)cc1)C(=O)O`, with -4.51%.
Turning to `CC(=O)Nc1cc2ccc(OC(C)=O)cc2oc1=O`, the inhibition is -31.5%.
For `Cc1ccc(-c2noc(CSc3nnc(-c4ccccc4)n3C)n2)cc1`, the inhibition is -4.08%.
Consider `COc1cc(C(=O)N(Cc2ccc(N(C)C)cc2)C2CCS(=O)(=O)C2)cc(OC)c1OC` (stereo not drawn), for which the inhibition is 0.64%.
With `CC(=O)Nc1ccc(-c2cn3cccnc3n2)cc1`, the inhibition was -4.08%.
Take `CCC(C)Sc1nnc(-c2c[nH]c3ccccc23)n1CCOC` (stereo not drawn): the inhibition was -1.22%.
For the compound `COCCn1c(CN(Cc2ccccc2)Cc2ccccc2)nc2c1c(=O)n(C)c(=O)n2C`, the inhibition is 9.43%.
As for `CCN(CCCCOC(=O)c1ccc(OC)c(OC)c1)C(C)Cc1ccc(OC)cc1` (stereo not drawn), the inhibition was 14.3%.
As to `N#Cc1nc(N)nc(N(c2ccccc2)c2ccccc2)n1`, the inhibition is 49.2% (active).
With `CN1CCN(Cc2c(O)ccc3c2oc(=O)c2ccccc23)CC1`, the inhibition is 6.08%.
Then `CCOc1ccccc1Nc1nnc(SCC(=O)Nc2cc(C)on2)s1`, with 8.96%.
In the case of `CC(C)n1c(SCC(=O)Nc2ccccc2N2CCCCC2)nc2c1c(=O)n(C)c(=O)n2C`, the inhibition is -0.72%.
Regarding `Cn1c(C(=O)NCCN2CCc3ccccc3C2)cc2c(=O)[nH]c3ccccc3c21`, the inhibition was 45.6% (active).
`CCn1c(=O)cc(OCC(=O)NCCCN2CCN(c3cccc(Cl)c3)CC2)c2ccccc21`: the inhibition was 4.46%.
With `CCOC(=O)C1CCN(C(=O)C2CCN(S(=O)(=O)CC)CC2)CC1`, the inhibition is 6.47%.
As to `Cc1cccc(N2CCN(C(=O)c3cc4c(=O)[nH]c5ccccc5c4n3C)CC2)c1C`, the inhibition was 16.8%.
For the compound `CC(C)COC(=O)C1C2C=CC3(CN(C(C)c4ccc(Br)cc4)C(=O)C13)O2` (stereo not drawn), the inhibition is 14.7%.
On to `CCOC(=O)CSc1nccc(N(C)C)c1C#N`, for which the inhibition was 14.4%.
For `COc1ccccc1C(=O)N1CCN=C1SCc1cccnc1`, the inhibition was 3.41%.
Turning to `COc1ccc(C)cc1NC(=O)c1[nH]c(C)c(C(C)=O)c1C`, the inhibition is -3.92%.
Next, `Fc1ccc2[nH]c3c(N4CCN(Cc5ccc6c(c5)OCO6)CC4)ncnc3c2c1`: -6.06%.
Consider `Cc1cc(C(F)(F)F)nn1-c1nc(-c2ccco2)cc(C(F)(F)F)n1`, for which the inhibition was 7.66%.
Turning to `Cc1cc(C)nc(SCc2ccccc2C#N)n1`, the inhibition is -2.31%.
Take `CC(C)NS(=O)(=O)c1ccc(OCC(=O)Nc2ccc3c(c2)OCCO3)cc1`: the inhibition is 22.9%.
Consider `CCN(C(=O)CSc1ncn[nH]1)c1cccc2ccccc12`, for which the inhibition was 2.39%.
In the case of `CCn1ncc(Br)c1C(=O)Nc1cc(C)ccc1F`, the inhibition was 6.74%.
Then `CCCCSc1nnc(-c2ccc(C)cc2)o1`, with 0.235%; and `COC(=O)C1(S(=O)(=O)C2(C(=O)OC)CCCC2)CCCC1`, with -5.82%.
In the case of `Cc1cccc(N2CCN(C(=O)C3CCN(S(=O)(=O)c4cnc[nH]4)CC3)CC2)c1C`, the inhibition is -2.09%.
Then `O=C(NCc1ccccn1)Nc1ccc(F)cc1`, with 17.6%.
Then `Cc1c2cnn(-c3ccccc3)c(=O)c2c(C)n1CCCC(=O)N1CCN(C)CC1`, with -3.9%; and `CCOC(=O)C1(c2ccccc2)NC(c2ccc(N(C)C)cc2)C2C(=O)N(C)C(=O)C21` (stereo not drawn), with 12.2%; and `CC1(C)CCCC2=C1CC1C(=O)N(c3ccccc3)C(=O)C1C2` (stereo not drawn), with 8.69%.
For the compound `Cc1nnc(C)n1/N=C/c1ccc(C(C)C)cc1`, the inhibition was 5.16%.
As for `Cc1noc(NS(=O)(=O)c2ccc(N3CC(O)=C(c4ccccc4)C3=N)cc2)c1C`, the inhibition was -12.9%.
Consider `O=c1cc(CO)oc(CN2CCC(Cc3ccccc3)CC2)c1O`, for which the inhibition was 4.81%.
Turning to `Cc1ccc(S(=O)(=O)N2CCCC2C(=O)NCc2ccco2)cc1` (stereo not drawn), the inhibition was 12.5%.
As for `Cc1ccccc1NC(=O)CNc1ccccc1N1CCCCC1`, the inhibition was -4.53%.
Next, `CC(C)Nc1nc(N(c2ccccc2)c2ccccc2)nc(-n2ccnc2)n1`: -8.9%; `CCCc1nc(-c2ccccc2O)n(-c2ccccc2)n1`: -4.97%; `Cn1c(=NC(=O)CSCC(=O)N2CCCCC2)sc2ccccc21`: 6.42%.
In the case of `CCOC(=O)C(C)Oc1cccc2c(=O)n(CC(=O)N3CCc4ccccc43)ccc12` (stereo not drawn), the inhibition is -6.21%.
`Cc1cnc(NC(=O)CSc2nnc(-c3ccccc3)n2Cc2ccccc2)s1`: the inhibition was 11.8%.
Consider `CC(=O)Nc1nc(C)c(Cc2ccccc2)c(=O)[nH]1`, for which the inhibition was -3.33%.
Take `O=C(NCCCN1CCN(Cc2ccccc2)CC1)C1CCN(S(=O)(=O)N2CCCC2)CC1`: the inhibition was 17.9%.
Turning to `O=C(O)C1CC=CCC1C(=O)NCCc1ccccc1` (stereo not drawn), the inhibition is -14.2%.
Take `Cc1cc(=O)n2nc(N3CCCC(C(=O)NCCC4=CCCCC4)C3)sc2n1` (stereo not drawn): the inhibition is 19.8%.
Then `COc1ccc(C(c2nnnn2Cc2cccs2)N2CCN(c3ccccc3)CC2)cc1OC` (stereo not drawn), with -6.06%.
As to `CC1CCCC(N2CCN(C(=O)c3ccc(F)cc3)CC2)C1` (stereo not drawn), the inhibition was -4.6%.
With `COc1ccc(-c2cc3n(n2)CCc2nc4ccccc4n2-3)cc1`, the inhibition is -5.35%.
As for `CCOC(=O)C1=C(CC)Nc2ccccc2N=C1NC(=O)c1cccc(S(=O)(=O)N2CCCC2)c1`, the inhibition is -5.2%.
With `CCc1cc(=O)oc2cc(C)cc(OC(C)C(=O)O)c12` (stereo not drawn), the inhibition was -5.16%.
As to `CC(=O)c1cnc(Nc2nc(C)c3cc(C)ccc3n2)nc1C`, the inhibition was -5.6%.
Turning to `CCOc1ccc(NC(=O)Nc2ccc(N(C)C(C)=O)cc2)cc1`, the inhibition was -16.6%.
Then `CCOC(=O)CSc1nnc(CNc2ccc(F)cc2)o1`, with -5.03%; and `CCOc1ccc(-c2nnc(-c3ccco3)o2)cc1`, with -3.01%; and `O=c1/c(=C/c2ccc(CNS(=O)(=O)c3ccccc3)o2)sc2n1CCN=2`, with -0.38%.
Consider `COc1ccc(-c2ccc(-c3noc(-c4ccncc4)n3)c(OC)n2)cc1`, for which the inhibition is 6.8%.
Take `CC1(C)CC(=O)C(C=NCc2cccnc2)=C(O)C1`: the inhibition was -6.24%.
On to `CCc1nnc(NC(=O)CSc2nnc(-c3ccncc3)n2Cc2ccccc2)s1`, for which the inhibition is 15.4%.
Consider `CC12COC3(C(=O)Nc4ccc(Cl)cn4)CC1CCC32C` (stereo not drawn), for which the inhibition was -6.89%.
Then `C#CCN1CC(C)/C(=N/O)CC1C` (stereo not drawn), with -8.55%; and `Cn1c(=NC(=O)CSCC(=O)N2CCOCC2)sc2ccccc21`, with 14.7%.
In the case of `O=C1c2ccccc2C(=O)N1c1ccccc1S(=O)C(F)(F)F` (stereo not drawn), the inhibition was 16.1%.
In the case of `CC1(C)SC2c3ccccc3C(=O)N2[C@@H]1C(=O)NCc1ccco1` (stereo partly drawn), the inhibition was -3.88%.
Consider `CCOC(=O)c1sc(=S)n2c1[nH]c(=O)c1ccc(C(=O)OC)cc12`, for which the inhibition was -0.96%.
Take `COC(CCN(C)C)(c1ccccc1)c1ccccc1`: the inhibition is -4.38%.
Next, `CCOC(=O)c1c(NC(=O)c2ccc(Br)o2)sc2c1CCCC2`: -2.96%.
As to `Cc1cc(Cl)ccc1N1C(=O)CC(SCCC(=O)O)C1=O` (stereo not drawn), the inhibition is 1.91%.
Then `O=C(NCCc1ccco1)c1nn(Cc2ccccc2)c(=O)c2ccccc12`, with 11.9%.
For `NC(=O)Cn1c(=O)oc2ccccc21`, the inhibition was 0.705%.
Next, `CCn1c(SCC(=O)Nc2cc(C)ccc2C)nnc1-c1cnccn1`: -6.74%; `COc1cccc(N(CC(=O)NC2CCCC2)C(=O)Cn2nnc(-c3ccc(C)cc3)n2)c1`: -32.1%.
Consider `CC(C)OCCCNC(=O)CNC(=O)c1cccs1`, for which the inhibition was 15.3%.
